# In PubChem BioAssay (EPA / NIEHS):
# Inconclusive results are not listed. Calls of active or inactive are those of the source. The calls were made as follows, unless noted: active = hit-call score of the fitted dose curve at least 0.9, where 1 is the maximum; inconclusive = response in the unintended direction; inactive = score below 0.9.
# Legend:
# [1] = ACEA_ER_80hr: ACEA Biosciences xCELLigence Real-Time Cell Analysis on Estrogen Receptor Agonism for Proliferation (AID 2282667); conditions: T47D proliferation, impedance (xCELLigence), 80 h
# Procedure, shortened: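 Cell-growth kinetics were measured by impedance in T47D cells treated continuously with compound (top 100 uM final, 1:4 steps, 8 points). Activity at 80 h was scored as signal gain over the DMSO baseline.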
# [2] = ATG_CRE_CIS: Attagene CIS-FACTORIAL HepG2 Assay for human cAMP Responsive Element (CRE) binding protein 3 (AID 2282926; active = hit-call score of the fitted dose curve at least 0.9, where 1 is the maximum; inactive = score below 0.9); conditions: HepG2 CRE cis-reporter, Attagene multiplexed mRNA; actives raise or lower the signal
# Procedure, shortened: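 We dosed HepG2 cells bearing multiple cis-promoter reporter units for 24 h and measured reporter mRNA by RT-PCR with capillary electrophoresis detection. Bidirectional concentration-response fitting used DMSO as negative control.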
compound,measurement,setting,value
CCC[CH2][Sn]([Cl])([Cl])[Cl],outcome,[1],inactive
same,outcome,[2],inactive
CNC,outcome,[1],inactive
same,outcome,[2],inactive
COP(=S)(OC)Oc1cc(Cl)c(Cl)cc1Cl,outcome,[1],inactive
same,outcome,[2],inactive
C=CC(=O)N(C)C,outcome,[1],inactive
same,outcome,[2],inactive
O=CC=O,outcome,[1],inactive
same,outcome,[2],inactive
COc1ccc(C=O)cc1,outcome,[1],inactive
same,outcome,[2],inactive
COc1ccc(C(O)(c2cncnc2)C2CC2)cc1 (stereo not drawn),outcome,[1],inactive
CC(C)OC(=S)S,outcome,[1],inactive
O=P(O)(O)c1ccccc1,outcome,[1],inactive
O=C(O)CCC(F)(C(F)(F)F)C(F)(F)F,outcome,[1],inactive
NC(=S)Nc1ccccc1,outcome,[1],inactive
same,outcome,[2],inactive
CC1CCCCC1NC(=O)Nc1ccccc1 (stereo not drawn),outcome,[1],inactive
COP(=S)(OC)Oc1cc(Cl)c(Br)cc1Cl,outcome,[1],inactive
N#CCc1ccc(Cl)cc1,outcome,[1],inactive
same,outcome,[2],inactive
COP(=S)(OC)Oc1ccc(S(=O)(=O)N(C)C)cc1,outcome,[1],inactive
same,outcome,[2],inactive
ClCCBr,outcome,[1],inactive
same,outcome,[2],inactive
CCC1(c2ccc(N)cc2)CCC(=O)NC1=O (stereo not drawn),outcome,[1],inactive
same,outcome,[2],inactive
N#CN=C(N)N,outcome,[1],inactive
same,outcome,[2],inactive
COC(=O)Cc1ccccc1,outcome,[1],inactive
same,outcome,[2],inactive
COc1ccc(C=O)cc1OC,AC50,[1],15.7 µM (active)
same,outcome,[2],inactive
O=C1C(Cl)=C(Cl)C(=O)c2ccccc21,outcome,[1],inactive
same,outcome,[2],inactive
CC(C)=C[C@@H]1[C@@H](C(=O)OCc2coc(Cc3ccccc3)c2)C1(C)C,outcome,[1],inactive
P.[In],AC50,[1],0.101 µM (active)
Cc1cc(Cl)ccc1O[C@H](C)C(=O)O,outcome,[1],inactive
same,outcome,[2],inactive
NN=C(N)N,outcome,[1],inactive
Oc1ccc(-c2ccccc2)cc1,AC50,[1],10.5 µM (active)
same,outcome,[2],inactive
C=C(C)C#N,outcome,[1],inactive
same,outcome,[2],inactive
NC(=O)CF,outcome,[1],inactive
O=C(c1ccccc1)C(Cl)Cl,outcome,[1],inactive
same,outcome,[2],inactive
CCNc1nc(NC(C)(C)C)nc(SC)n1,outcome,[1],inactive
same,outcome,[2],inactive
Cc1ccc2ccccc2c1C,AC50,[1],13.5 µM (active)
CCOP(=S)(OCC)Oc1nc(Cl)c(Cl)cc1Cl,outcome,[1],inactive
same,outcome,[2],inactive
CCCCCCCCCCCCCCCC[n+]1ccccc1,AC50,[1],0.081 µM (active)
CCCCOCCOC(C)=O,outcome,[1],inactive
same,outcome,[2],inactive
CN(C)P(=O)(N(C)C)N(C)C,outcome,[1],inactive
same,outcome,[2],inactive
CC1(C)CCC(Cc2ccc(Cl)cc2)C1(O)Cn1cncn1 (stereo not drawn),outcome,[1],inactive
same,outcome,[2],inactive
CC(C)CCCCCCOC(=O)c1ccccc1C(=O)OCCCCCCC(C)C,outcome,[1],inactive
same,outcome,[2],inactive
ClCc1ccccn1,outcome,[1],inactive
same,AC50,[2],67.5 µM (active)
O=C(O)Cc1ccccc1,outcome,[1],inactive
same,outcome,[2],inactive
O=C(NCO)NCO,outcome,[1],inactive
same,outcome,[2],inactive
c1ccc(N=NNc2ccccc2)cc1,outcome,[1],inactive
same,outcome,[2],inactive
[O-][Cl+2]([O-])O,outcome,[1],inactive
same,outcome,[2],inactive
Nc1ccc(N=Nc2ccc(-c3ccc(N=Nc4c(S(=O)(=O)O)cc5cc(S(=O)(=O)O)c(N=Nc6ccccc6)c(O)c5c4N)cc3)cc2)c(N)c1,outcome,[1],inactive
same,outcome,[2],inactive
COc1cc2c(cc1OC)[C@@]13CCN4CC5=CCO[C@H]6CC(=O)N2[C@H]1[C@H]6[C@H]5C[C@H]43,outcome,[1],inactive
same,outcome,[2],inactive
CC(=[OH+])/C=C(/C)[O-].CC(=[OH+])/C=C(/C)[O-].CC(=[OH+])/C=C(/C)[O-].[Fe],outcome,[1],inactive
same,outcome,[2],inactive
CCC[CH2][Sn]([CH2]CCC)([CH2]CCC)[O]C(=O)c1ccccc1,outcome,[1],inactive
same,outcome,[2],inactive
CCOC(=O)CP(=O)(OCC)OCC,outcome,[1],inactive
same,outcome,[2],inactive
CC(Br)C(=O)O (stereo not drawn),outcome,[1],inactive
same,outcome,[2],inactive
CCOP(=S)(OCC)Oc1ccc(S(C)=O)cc1 (stereo not drawn),outcome,[1],inactive
same,outcome,[2],inactive
C1CCC(NC2CCCCC2)CC1,outcome,[1],inactive
same,outcome,[2],inactive
Nc1ccc(-c2ccc(N)c(Cl)c2)cc1Cl,outcome,[1],inactive
same,outcome,[2],inactive
CC(=O)c1cc(C(C)(C)C)cc2c1CCC2(C)C,outcome,[1],inactive
same,AC50,[2],100 µM (active)
CCc1ccccc1N,outcome,[1],inactive
same,outcome,[2],inactive
ClCc1cccnc1,outcome,[1],inactive
same,AC50,[2],57 µM (active)
Cc1ccc(N)cc1Cl,outcome,[1],inactive
same,outcome,[2],inactive
ClC(Cl)=C(Cl)C(Cl)=C(Cl)Cl,outcome,[1],inactive
same,AC50,[2],180 µM (active)
CCOP(=S)(OCC)SCCS(=O)(=O)CC,outcome,[1],inactive
same,outcome,[2],inactive
O=[N+]([O-])c1ccc2c3c(cccc13)CC2,outcome,[1],inactive
same,outcome,[2],inactive
OCc1ccco1,outcome,[1],inactive
same,outcome,[2],inactive
COP(=S)(OC)Oc1ccc(Sc2ccc(OP(=S)(OC)OC)cc2)cc1,AC50,[1],0.0233 µM (active)
same,outcome,[2],inactive
COP(=O)(OC)OC,outcome,[1],inactive
same,outcome,[2],inactive
CCN(CC)C(=O)Cl,outcome,[1],inactive
same,outcome,[2],inactive
ClC1=C(Cl)[C@]2(Cl)[C@@H]3[C@@H](Cl)[C@@H](Cl)C[C@@H]3[C@@]1(Cl)C2(Cl)Cl,outcome,[1],inactive
same,outcome,[2],inactive
BrCCBr,outcome,[1],inactive
same,outcome,[2],inactive
COC[C@H](C)N(C(=O)CCl)c1c(C)csc1C,outcome,[1],inactive
same,outcome,[2],inactive
CCC(=O)c1ccccc1,outcome,[1],inactive
same,outcome,[2],inactive
Cc1ccccc1C(=O)Nc1cccc(OC(C)C)c1,outcome,[1],inactive
same,outcome,[2],inactive
Clc1nc(Cl)nc(Cl)n1,outcome,[1],inactive
same,outcome,[2],inactive
Clc1ccc(C2(Cn3cncn3)CC(Br)CO2)c(Cl)c1 (stereo not drawn),outcome,[1],inactive
same,outcome,[2],inactive
CCOP(=S)(OCC)SCSP(=S)(OCC)OCC,outcome,[1],inactive
same,outcome,[2],inactive
CC(C)OC(=O)Nc1ccccc1,outcome,[1],inactive
same,outcome,[2],inactive
NNC(=S)NN,outcome,[1],inactive
same,outcome,[2],inactive
COc1cc(OC)nc(NC(=O)NS(=O)(=O)c2ncccc2C(=O)N(C)C)n1,outcome,[1],inactive
same,outcome,[2],inactive
C=CCc1ccc(OC)cc1,outcome,[1],inactive
same,outcome,[2],inactive
Cl/C=C\C[N+]12CN3CN(CN(C3)C1)C2,outcome,[1],inactive
same,outcome,[2],inactive
Clc1ccc(COC(Cn2ccnc2)c2ccc(Cl)cc2Cl)cc1 (stereo not drawn),outcome,[1],inactive
same,outcome,[2],inactive
CN(CCCC(=O)c1cccnc1)N=O,outcome,[1],inactive
same,outcome,[2],inactive
CCCCCCCCCl,outcome,[1],inactive
same,outcome,[2],inactive
O=C(CCl)CCl,outcome,[1],inactive
same,AC50,[2],24.7 µM (active)
CC1(C)Cc2cccc(O)c2O1,outcome,[1],inactive
same,outcome,[2],inactive
COP(=S)(OC)Oc1c(Cl)cc(C)cc1Cl,outcome,[1],inactive
same,outcome,[2],inactive
CC1CN1P(=O)(N1CC1C)N1CC1C (stereo not drawn),outcome,[1],inactive
same,outcome,[2],inactive
O=C(Cl)c1ccc(Cl)cc1,outcome,[1],inactive
same,outcome,[2],inactive
CNC(=O)O/N=C/C(C)(C)S(C)=O (stereo not drawn),outcome,[1],inactive
same,outcome,[2],inactive
O=C(Cc1ccccc1)c1ccccc1,outcome,[1],inactive
same,outcome,[2],inactive
CCOP(=O)(CN(CCO)CCO)OCC,outcome,[1],inactive
same,outcome,[2],inactive
N#CCCO,outcome,[1],inactive
same,outcome,[2],inactive
CC(=O)C=C(C)C,AC50,[1],10.8 µM (active)
same,outcome,[2],inactive
C[C@]12CC[C@H](O)CC1=CC[C@@H]1[C@@H]2CC[C@]2(C)C(=O)CC[C@@H]12,AC50,[1],0.983 µM (active)
same,outcome,[2],inactive
C[C@H]1O[C@@H](O[C@H]2[C@@H](O)C[C@H](O[C@H]3[C@@H](O)C[C@H](O[C@H]4CC[C@@]5(C)[C@H](CC[C@@H]6[C@@H]5CC[C@]5(C)[C@@H](C7=CC(=O)OC7)CC[C@]65O)C4)O[C@@H]3C)O[C@@H]2C)C[C@H](O)[C@@H]1O,outcome,[1],inactive
same,outcome,[2],inactive
N#Cc1ccccn1,outcome,[1],inactive
same,outcome,[2],inactive
COc1ccc(OC)c(C=O)c1,outcome,[1],inactive
same,outcome,[2],inactive
CCc1ccccc1C,AC50,[1],0.0879 µM (active)
same,outcome,[2],inactive
CC(C)c1ccc(CO)cc1,outcome,[1],inactive
same,outcome,[2],inactive
O=C(OC1CCCCC1)c1ccccc1C(=O)OC1CCCCC1,outcome,[1],inactive
same,outcome,[2],inactive
CCCCCCCCSC(=O)Oc1cc(Cl)nnc1-c1ccccc1,AC50,[1],50 µM (active)
same,outcome,[2],inactive
Nc1ncc([N+](=O)[O-])s1,outcome,[1],inactive
same,outcome,[2],inactive
O=[N+]([O-])c1c(Cl)c(Cl)cc(Cl)c1Cl,outcome,[1],inactive
same,outcome,[2],inactive
CCOC(=O)/C=C(C)/C=C/C[C@@H](C)CCCC(C)C,outcome,[1],inactive
same,AC50,[2],23.5 µM (active)
Nc1cccc2ccccc12,outcome,[1],inactive
same,outcome,[2],inactive
CCCCC(CC)CO[N+](=O)[O-] (stereo not drawn),outcome,[1],inactive
same,outcome,[2],inactive
COc1cccc(C=O)c1,outcome,[1],inactive
same,outcome,[2],inactive
CC(=O)OC(c1ccccc1)C(Cl)(Cl)Cl (stereo not drawn),outcome,[1],inactive
same,outcome,[2],inactive
CC(=O)C(Cl)C(=O)N(C)C (stereo not drawn),AC50,[1],0.272 µM (active)
same,outcome,[2],inactive
O=[N+]([O-])c1ccc(O)c([N+](=O)[O-])c1,AC50,[1],75.8 µM (active)
same,outcome,[2],inactive
CCOP(OCC)OCC,outcome,[1],inactive
same,outcome,[2],inactive
COc1ccccc1OC,outcome,[1],inactive
same,outcome,[2],inactive
Fc1ccc(C2(Cn3cncn3)OC2c2ccccc2Cl)cc1 (stereo not drawn),outcome,[1],inactive
same,outcome,[2],inactive
Nc1cccc(Cl)c1,outcome,[1],inactive
same,outcome,[2],inactive
CC(C)C1CCC(Cc2ccc(Cl)cc2)C1(O)Cn1cncn1 (stereo not drawn),outcome,[1],inactive
same,outcome,[2],inactive
CCCCP(CCCC)CCCC,outcome,[1],inactive
same,outcome,[2],inactive
C[C@@H](Oc1ccc(Cl)cc1Cl)C(=O)O,outcome,[1],inactive
same,outcome,[2],inactive
OCC(O)CCl (stereo not drawn),outcome,[1],inactive
same,outcome,[2],inactive
ClC1=C(Cl)[C@]2(Cl)[C@H]3[C@H]([C@H]4C=C[C@H]3C4)[C@@]1(Cl)C2(Cl)Cl,outcome,[1],inactive
same,outcome,[2],inactive
CCSC(C)CC1CC(=O)C(C(CC)=NOC/C=C/Cl)=C(O)C1 (stereo not drawn),outcome,[1],inactive
same,outcome,[2],inactive
O=C1CCCN1,outcome,[1],inactive
same,outcome,[2],inactive
Cl/C=C/Cl,outcome,[1],inactive
same,outcome,[2],inactive
c1cc[c]([Hg][c]2ccccc2)cc1,outcome,[1],inactive
same,AC50,[2],22.6 µM (active)
O=Cc1cccc(Oc2ccccc2)c1,outcome,[1],inactive
same,outcome,[2],inactive
CC(C#N)CCC#N (stereo not drawn),outcome,[1],inactive
same,outcome,[2],inactive
